According to PubChem BioAssay AID1508619 (National Center for Advancing Translational Sciences (NCATS), 2020):
Results filed as inconclusive are left out. Where a call stands in place of a potency, no number is given. Activity calls are given as the source filed them. Calls follow the shape of the dose curve; as a rule, active = well fitted inhibition curve with a large enough effect; inconclusive = small, poorly fitted or top-dose-only effect; inactive = no such curve, though single readings can be large or run the other way.

Assay: Counterscreen qHTS for Identification of Calcium Integrin Binding Protein 1 (CIB1) Competitor
Conditions: series mostly up to 114 µM
How it was run: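 Compounds (final up to 114 uM) preincubated 15 min at room temperature with 1 uM CIB1-GST in calcium-containing HEPES pH 7.4 buffer; 100 nM scrambled FITC peptide added, and fluorescence polarization (480/540) measured after another 15 min.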
Potency is read from the fitted curve at half-maximal effect.

Row | Compound | Potency
1 | CCCCCCCCCCCCCCCC[N+](C)(C)CCN(Cc1ccc(OC)cc1)c1ncccn1 | inactive
2 | CCCCC(CC)CN=C(N)NC(N)=NCCCCCCN=C(N)NC(N)=NCC(CC)CCCC (stereo not drawn) | inactive
3 | CCc1oc2ccccc2c1C(=O)c1cc(I)c(O)c(I)c1 | 100 µM (active)
4 | C=CCNc1oc(-c2cccc3ccccc23)nc1C#N | inactive
5 | CC1(C)OB(c2ccc(O)c3ncc(N4CCNCC4)cc23)OC1(C)C | 20 µM (active)
6 | Nc1ccc(O)c([N+](=O)[O-])c1 | 63.1 µM (active)
7 | O=c1[nH]sc2cc(Cl)ccc12 | inactive
8 | O=Cc1c(-c2ccccc2)no[n+]1[O-] | inactive
9 | O=C(O)c1ccc(O)c2ncc(N3CCC(N4CCOCC4)C3)cc12 (stereo not drawn) | inactive
10 | Cc1ccc(C(=O)NC(c2ccco2)c2cc(Cl)c3cccnc3c2O)cc1 (stereo not drawn) | inactive
11 | O=C(O)c1ccccc1SC1=NS(=O)(=O)c2ccccc21 | inactive
12 | CN1CCN(c2ccc(-c3cc(O)c4ncccc4c3)cc2)CC1 | inactive
13 | COc1cc([C@H]2Oc3cc([C@H]4Oc5cc(O)cc(O)c5C(=O)[C@@H]4O)ccc3O[C@@H]2CO)ccc1O | inactive
14 | CCOc1ccc2nc3cc(N)ccc3c(N)c2c1 | 31.6 µM (active)
15 | NS(=O)(=O)c1ccc(Nc2nc(-c3ccccc3)cs2)cc1 | 44.7 µM (active)
16 | Oc1cccc2cc(C3CC3)cnc12 | inactive
17 | O=C(NNC(=O)c1nc2ccccc2[nH]1)OCc1ccccc1 | inactive

Row | Compound | Potency
18 | CCOC(=O)c1c(-c2ccc(C)o2)csc1NC(=O)CSc1nnnn1-c1ccccc1 | inactive
19 | N#Cc1ccc(N[S+](=O)([O-])c2ccc(Nc3nc(-c4ccccc4)cs3)cc2)cc1 | 44.7 µM (active)
20 | CCOC(=O)c1nnc(N[S+](=O)([O-])c2ccc(NC(=O)Cc3ccc(Cl)c(Cl)c3)cc2)s1 | inactive
21 | Cc1ccc(S(=O)(=O)Nc2cnccc2C(=O)Nc2ccc(-c3nn[nH]n3)cc2)cc1 | inactive
22 | COc1ccc(CC(=O)Nc2ccc(S(=O)(=O)Nc3cc(C)on3)cc2)cc1C | inactive
23 | O=C1c2cccc(O)c2C(=O)c2c(O)cc(CO)cc21 | inactive
24 | O=C1CCCC2=C1C1(CCCOC1)N=C(Nc1nc3ccccc3o1)N2 (stereo not drawn) | inactive
25 | OCc1ccc(-c2ccc(-c3ccc(CO)s3)o2)s1 | inactive
26 | CO[C@@H]1C(N(C)C(=O)c2ccccc2)C[C@H]2O[C@]1(C)n1c3ccccc3c3c4c(c5c6ccccc6n2c5c31)C(=O)NC4=O (stereo partly drawn) | 22.4 µM (active)
27 | CN(C)CCN1C(=O)c2cccc3cc(N)cc(c23)C1=O | inactive
28 | CN1CCCN(C(=O)c2cccc(-c3ccc(C=C4C(=O)Nc5ccc(Cl)cc54)o3)c2)CC1 | 35.5 µM (active)
29 | Cc1cc(C(C#N)c2ccc(Cl)cc2)c(Cl)cc1NC(=O)c1cc(I)cc(I)c1O (stereo not drawn) | inactive
30 | O=C1c2c(O)ccc(O)c2C(=O)c2c(NCCNCCO)ccc(NCCNCCO)c21 | 20 µM (active)
31 | NC(=O)c1ncn([C@@H]2O[C@H](CO)[C@@H](O)[C@H]2O)c1O | inactive
32 | O=[S+]([O-])(Nc1nccs1)c1ccc(NCc2cc(Cl)cc(Br)c2O)cc1 | inactive
33 | NC(=O)c1ccnc2c(O)cccc12 | inactive
